Reference: PubChem BioAssay (NCI)
Compounds without any hit were thinned out: in the full panel of roughly 79,000, 15% have a hit. Active and inactive are the calls of the source. No stated cut-off is given here; in the data, active means growth inhibition above about 70%; inactive means the rest.

test: NCI Yeast Anticancer Drug Screen. Data for the rad50 strain (AID 155);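 further: 0% = growth of vehicle-only cultures of the same strain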; conditions: S. cerevisiae rad50 strain growth inhibition; at 33.0 µM; stronger effect = higher value
In short: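 Compounds were tested on a yeast strain with an engineered DNA damage repair alteration; the reported value is growth inhibition normalised to vehicle treatment.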

Row | Structure (SMILES) | growth inhibition
1 | S=C(S)NN1CCOCC1 | 23% (inactive)
2 | COc1cc2c3c(cccc3c1)C(=O)N(CCN(C)C)C2=O | 61% (inactive)
3 | COC(=O)C1=C(C)NC(C)=C(C(=O)OCCCN2CCC(c3ccccc3)(c3ccccc3)CC2)C1c1cccc([N+](=O)[O-])c1 (stereo not given) | 95% (active)
4 | c1ccc2c(c1)Oc1cccc3cccc-2c13 | 23% (inactive)
5 | CN(C)CCOc1ccc2c(c1)C/C(=C/c1ncc([N+](=O)[O-])n1C)C2=O | 83% (active)
6 | Cc1ccc(CCC2=CCCc3c2ccc2ccccc32)cc1 | -1% (inactive)
7 | CNC(=O)OCc1c(COC(=O)NC)c(-c2ccc(Cl)c(Cl)c2)n2c1CCC2 | 87% (active)
8 | Clc1ccccc1C1OC1c1ccccc1Cl (stereo not given) | -51% (inactive)
9 | O=[N+]([O-])c1cc(CCl)ccc1CCl | 97% (active)
10 | O=C1C=CC(=O)c2c(O)c(Nc3ccc(OC(F)(F)F)cc3)c(Cl)c(O)c21 | 67% (inactive)
11 | S=c1[nH]nc(Nc2ccc(Cl)cc2)s1 | -17% (inactive)
12 | Cn1ccnc1Oc1ccc(Cl)cc1 | 76% (active)
13 | BrCc1cccc2ccc3cccc(CBr)c3c12 | 1% (inactive)
14 | O=C1c2ccccc2-c2nc3ccccc3nc21 | 85% (active)
15 | CCCCCCCCCCCCCCCCCCNC | 17% (inactive)
16 | Oc1ccc(NCn2c(=S)sc3ccccc32)cc1 | 42% (inactive)
17 | O=C1C2CC[C@@H]3C(=O)C(Cl)(Cl)[C@@H]3CCC2C1(Cl)Cl (stereo not given in full) | 33% (inactive)
18 | CC[n+]1ccc2c(C)c3[nH]c4ccc(O)cc4c3c(C)c2c1 | 86% (active)
19 | Cc1ccc(-n2cc(-c3ccc(Cl)cc3)c(C#N)c2N)cc1 | 4% (inactive)
20 | CC(=O)[O][Bi]([c]1ccccc1)[c]1ccccc1 | 95% (active)

Row | Structure (SMILES) | growth inhibition
21 | CC1=C(SCCO)C(=O)c2ccccc2C1=O | 37% (inactive)
22 | C/C(=N\O)C1CC2C=C(C#N)C1N(Cc1ccccc1)C2 (stereo not given) | 0% (inactive)
23 | CC(Br)C(=O)c1ccc2cc(Br)c3ccccc3c2c1 (stereo not given) | 0% (inactive)
24 | Nc1nc(-c2cccnc2)cc(-c2cc(-c3cccnc3)nc(N)n2)n1 | 4% (inactive)
25 | CC(C)=CC(=O)O[C@@H]1CC(C)(C)CC2C3=CCC4[C@]56CC[C@](O)(OC5)C(C)(C)C6CC[C@@]4(C)C3(C)CC[C@]21C(=O)O (stereo not given in full) | 94% (active)
26 | CCC(C)COC(=O)c1ccc(N=Cc2ccc(C=Nc3ccc(C(=O)OCC(C)CC)cc3)cc2)cc1 (stereo not given) | 3% (inactive)
27 | Oc1cccc2c(Cl)ccnc12 | 97% (active)
28 | O=C(O)c1cccc(-c2c3ccc(=O)cc-3oc3cc(O)ccc23)c1 | 65% (inactive)
29 | CN(CCc1ccccn1)c1ccc2c(c1)Cc1ccccc1-2 | 68% (inactive)
30 | Cc1cc(S(=O)(=O)/N=C(/NN)NNc2cccc(C(F)(F)F)n2)c(S)cc1Cl | -3% (inactive)
31 | O=C1C2C(C(=O)N1c1ccc(OCc3ccccc3)cc1)C1c3ccccc3C2C2CCCCN21 (stereo not given) | 41% (inactive)
32 | Nc1ccccc1CC(O)C(=O)O (stereo not given) | 85% (active)
33 | O=C(O)C1CCCCC1c1c2ccc(=O)c(O)c-2oc2c(O)c(O)ccc12 (stereo not given) | 28% (inactive)
34 | Cc1ccc2ccc(O)cc2c1 | -11% (inactive)
35 | O=C1C(=O)c2ccccc2C=C1[N+](=O)[O-] | 36% (inactive)
36 | COC(=O)c1ccc(NCC2=CC(=O)C=CC2=O)cc1O | 95% (active)
37 | C(CCSC1=NCCN1)CSC1=NCCN1 (tested in a mixture with another compound) | 99% (active)
38 | N#Cc1c(N)[nH]c2ccc(Sc3ccccc3)cc12 | 93% (active)
39 | CCNc1nnc(CSc2nc(-c3ccccc3)c(-c3ccccc3)[nH]2)s1 | 77% (active)
40 | CC[C@@]1(O)C(=O)OCc2c1cc1n(c2=O)Cc2cc3c(N)cccc3nc2-1 | 86% (active)

same assay, conditions: S. cerevisiae rad50 strain growth inhibition; at 50.0 µM (retest, dose inferred, filed as 5.0); stronger effect = higher value

Row | Structure (SMILES) | growth inhibition
41 | S=C(S)NN1CCOCC1 | 66% (inactive)
42 | COc1cc2c3c(cccc3c1)C(=O)N(CCN(C)C)C2=O | 77% (active)
43 | COC(=O)C1=C(C)NC(C)=C(C(=O)OCCCN2CCC(c3ccccc3)(c3ccccc3)CC2)C1c1cccc([N+](=O)[O-])c1 (stereo not given) | 99% (active)
44 | c1ccc2c(c1)Oc1cccc3cccc-2c13 | 98% (active)
45 | CN(C)CCOc1ccc2c(c1)C/C(=C/c1ncc([N+](=O)[O-])n1C)C2=O | 75% (active)
46 | Cc1ccc(CCC2=CCCc3c2ccc2ccccc32)cc1 | -25% (inactive)
47 | CNC(=O)OCc1c(COC(=O)NC)c(-c2ccc(Cl)c(Cl)c2)n2c1CCC2 | 98% (active)
48 | Clc1ccccc1C1OC1c1ccccc1Cl (stereo not given) | 100% (active)
49 | O=[N+]([O-])c1cc(CCl)ccc1CCl | 98% (active)
50 | O=C1C=CC(=O)c2c(O)c(Nc3ccc(OC(F)(F)F)cc3)c(Cl)c(O)c21 | 46% (inactive)
51 | S=c1[nH]nc(Nc2ccc(Cl)cc2)s1 | 32% (inactive)
52 | Cn1ccnc1Oc1ccc(Cl)cc1 | 83% (active)
53 | BrCc1cccc2ccc3cccc(CBr)c3c12 | 85% (active)
54 | O=C1c2ccccc2-c2nc3ccccc3nc21 | 97% (active)
55 | CCCCCCCCCCCCCCCCCCNC | 90% (active)
56 | Oc1ccc(NCn2c(=S)sc3ccccc32)cc1 | 100% (active)
57 | O=C1C2CC[C@@H]3C(=O)C(Cl)(Cl)[C@@H]3CCC2C1(Cl)Cl (stereo not given in full) | 70% (active)
58 | CC[n+]1ccc2c(C)c3[nH]c4ccc(O)cc4c3c(C)c2c1 | 92% (active)
59 | Cc1ccc(-n2cc(-c3ccc(Cl)cc3)c(C#N)c2N)cc1 | 69% (inactive)
60 | CC(=O)[O][Bi]([c]1ccccc1)[c]1ccccc1 | 94% (active)

Row | Structure (SMILES) | growth inhibition
61 | CC1=C(SCCO)C(=O)c2ccccc2C1=O | 99% (active)
62 | C/C(=N\O)C1CC2C=C(C#N)C1N(Cc1ccccc1)C2 (stereo not given) | -1% (inactive)
63 | CC(Br)C(=O)c1ccc2cc(Br)c3ccccc3c2c1 (stereo not given) | 41% (inactive)
64 | Nc1nc(-c2cccnc2)cc(-c2cc(-c3cccnc3)nc(N)n2)n1 | 5% (inactive)
65 | CC(C)=CC(=O)O[C@@H]1CC(C)(C)CC2C3=CCC4[C@]56CC[C@](O)(OC5)C(C)(C)C6CC[C@@]4(C)C3(C)CC[C@]21C(=O)O (stereo not given in full) | 88% (active)
66 | CCC(C)COC(=O)c1ccc(N=Cc2ccc(C=Nc3ccc(C(=O)OCC(C)CC)cc3)cc2)cc1 (stereo not given) | 96% (active)
67 | Oc1cccc2c(Cl)ccnc12 | 99% (active)
68 | O=C(O)c1cccc(-c2c3ccc(=O)cc-3oc3cc(O)ccc23)c1 | 99% (active)
69 | CN(CCc1ccccn1)c1ccc2c(c1)Cc1ccccc1-2 | 57% (inactive)
70 | Cc1cc(S(=O)(=O)/N=C(/NN)NNc2cccc(C(F)(F)F)n2)c(S)cc1Cl | 52% (inactive)
71 | O=C1C2C(C(=O)N1c1ccc(OCc3ccccc3)cc1)C1c3ccccc3C2C2CCCCN21 (stereo not given) | 50% (inactive)
72 | Nc1ccccc1CC(O)C(=O)O (stereo not given) | 94% (active)
73 | O=C(O)C1CCCCC1c1c2ccc(=O)c(O)c-2oc2c(O)c(O)ccc12 (stereo not given) | 77% (active)
74 | Cc1ccc2ccc(O)cc2c1 | 33% (inactive)
75 | O=C1C(=O)c2ccccc2C=C1[N+](=O)[O-] | 30% (inactive)
76 | COC(=O)c1ccc(NCC2=CC(=O)C=CC2=O)cc1O | 96% (active)
77 | C(CCSC1=NCCN1)CSC1=NCCN1 (tested in a mixture with another compound) | 98% (active)
78 | N#Cc1c(N)[nH]c2ccc(Sc3ccccc3)cc12 | 44% (inactive)
79 | CCNc1nnc(CSc2nc(-c3ccccc3)c(-c3ccccc3)[nH]2)s1 | 94% (active)
80 | CC[C@@]1(O)C(=O)OCc2c1cc1n(c2=O)Cc2cc3c(N)cccc3nc2-1 | 84% (active)
